# Data as given in PubChem BioAssay AID651561 (Sanford-Burnham Center for Chemical Genomics, 2012).
# The other results are listed elsewhere or left out. Unmarked numbers belong to inactive results. The source made the active and inactive calls. Rule as the data show it: active = IC50 below about 20 µM; inactive = the rest.
# Assay: blockers of mitochondrial swelling via MPTP – biochemical, absorbance, uHTS hits, dose response (AID 651561)
# Settings: isolated mitochondria swelling
row,SMILES,IC50
1,Cc1nn(Cc2ccccc2)c2c1C(c1ccccc1)C(C#N)=C(N)O2 (stereo not drawn),25.9 µM
2,CN(C)Cc1ccc(F)cc1Sc1cc(Cl)ccc1Cl,45 µM
3,CCCc1[nH]nc2c1C(c1c(C)nn(-c3ccccc3)c1Cl)C(C#N)=C(N)O2 (stereo not drawn),> 100 µM
4,CN1CCC[C@@H]1CCO[C@](C)(c1ccccc1)c1ccc(Cl)cc1,8.66 µM (active)
5,CCCCOC(=O)CNc1nnc(SCC(=O)OCC)[nH]c1=O,> 100 µM
6,O=C(Nc1cccc(-c2cccc(Cl)c2)c1)C1CCN(C2CCC2)CC1,5.2 µM (active)
7,CCCCCCCCCCCCN1C(=O)CSC1c1cccnc1 (stereo not drawn),9.05 µM (active)
8,O=C(c1ccc(Cl)cc1)c1ccc(OCC(O)CN2CCCCC2)cc1 (stereo not drawn),17.4 µM (active)
9,NC(N)=N/N=C/c1ccc(Cl)c([N+](=O)[O-])c1,7.68 µM (active)
10,Brc1ccc(CSc2ccc(-c3ccco3)nn2)cc1,> 100 µM
11,FC(F)(F)COc1nc(N2CCCCC2)nc(N2CCNCC2)n1,18.9 µM (active)
12,COCCn1c(CN2CCC(Cc3ccccc3)CC2)nc2c1c(=O)n(C)c(=O)n2C,3.99 µM (active)
13,Clc1ccc(-c2cc(C3CCNCC3)[nH]n2)c(Cl)c1,11.7 µM (active)
14,O=C(COC(=O)c1ccccc1NC(=O)c1ccco1)Nc1ccc2c(c1)OC(F)(F)O2,23.5 µM
15,CC1(C)CC(=O)c2sc(N)nc2C1,> 100 µM
16,C[C@@H](CN1CCC[C@H]1CN1C(N)=NC[C@@H]1Cc1ccccc1)N1C[C@@H](Cc2ccccc2)N(CCCC2CCCC2)C1=N,3.54 µM (active)
17,Cc1cc(C)c(NC(=O)C[N+](C)(C)CC(O)COc2cccc3ccccc23)c(C)c1 (stereo not drawn),3.67 µM (active)
18,NC[C@H](Cc1ccccc1)NCCc1cc(C(F)(F)F)cc(C(F)(F)F)c1,12 µM (active)
